# Data: PMC4336329 (PLoS ONE, 2015)
# In all, about 310,000 compounds went through this assay and about 14,000 (4.5%) showed an effect of 50% or more. The effect is printed as a negative number. The entries come from a sample that favours strong results as a whole.
# Molecular target: human ether-à-go-go-related gene (hERG) potassium channel (human, UniProt Q12809)
# Test: primary screen, population patch clamp on CHO cells stably expressing hERG; higher = less effect of the substance
# 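Further: peak tail current of the secondary pulse compared with the same well before compound.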
# Chain of human ether-à-go-go-related gene (hERG) potassium channel (Q12809 whole entry, looked up): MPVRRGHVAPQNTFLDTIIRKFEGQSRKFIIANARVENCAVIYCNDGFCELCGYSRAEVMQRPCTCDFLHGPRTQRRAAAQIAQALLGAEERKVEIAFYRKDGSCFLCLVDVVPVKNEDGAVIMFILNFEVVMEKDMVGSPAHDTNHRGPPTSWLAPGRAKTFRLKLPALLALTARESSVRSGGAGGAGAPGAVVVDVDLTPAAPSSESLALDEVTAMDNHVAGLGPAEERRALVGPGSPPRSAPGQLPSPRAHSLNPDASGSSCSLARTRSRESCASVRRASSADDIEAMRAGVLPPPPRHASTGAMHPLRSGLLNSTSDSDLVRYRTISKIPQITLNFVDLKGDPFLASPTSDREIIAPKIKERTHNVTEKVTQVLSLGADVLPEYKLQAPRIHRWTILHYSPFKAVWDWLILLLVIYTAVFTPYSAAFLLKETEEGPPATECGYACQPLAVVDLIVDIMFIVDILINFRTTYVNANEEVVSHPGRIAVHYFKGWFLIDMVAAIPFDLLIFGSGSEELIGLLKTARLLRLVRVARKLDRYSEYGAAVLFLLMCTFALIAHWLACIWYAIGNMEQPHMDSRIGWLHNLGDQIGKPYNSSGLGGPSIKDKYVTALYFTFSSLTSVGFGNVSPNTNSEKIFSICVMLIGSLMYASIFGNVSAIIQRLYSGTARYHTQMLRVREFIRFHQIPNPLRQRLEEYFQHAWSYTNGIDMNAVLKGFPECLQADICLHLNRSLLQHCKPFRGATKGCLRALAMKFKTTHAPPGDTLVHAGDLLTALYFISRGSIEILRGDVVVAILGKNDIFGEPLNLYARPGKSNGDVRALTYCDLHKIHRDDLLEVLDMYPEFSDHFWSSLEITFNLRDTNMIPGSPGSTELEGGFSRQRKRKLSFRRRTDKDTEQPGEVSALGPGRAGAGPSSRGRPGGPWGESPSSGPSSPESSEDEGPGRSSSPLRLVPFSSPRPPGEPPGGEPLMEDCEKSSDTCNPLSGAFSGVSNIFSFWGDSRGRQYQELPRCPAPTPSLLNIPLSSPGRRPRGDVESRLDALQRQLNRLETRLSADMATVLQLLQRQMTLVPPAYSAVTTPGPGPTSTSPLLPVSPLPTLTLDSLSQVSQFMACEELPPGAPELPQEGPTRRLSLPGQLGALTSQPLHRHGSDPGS
row,SMILES,"hERG current change (%, negative = inhibition) at 10uM [%]"
1,COC(=O)Cc1ccc(NC(=O)c2ccc3c(c2)C(=O)N(Cc2ccco2)C3=O)cc1,-2.43
2,CC(=O)N1CCN(C2=Nc3cccc4cccc2c34)CC1,-46
3,CCN(CC(=O)Nc1ccc2c(c1)OCCO2)Cc1nc2cc(Cl)ccc2c(=O)[nH]1,-29
4,CCc1cccc2c(C(=O)COC(=O)c3ccccc3)c[nH]c12,11.7
5,CC1CCN(CCC(=O)Nc2ccccc2)CC1,-10.1
6,COc1cccc(CC(=O)OC(C)C(=O)Nc2ccc(Cl)cn2)c1 (centres unmarked),-23.9
7,CC(C)(C)C1CCC(=NNC(=O)CN(c2ccccc2)S(=O)(=O)c2ccccc2[N+](=O)[O-])CC1 (centres unmarked),6.69
8,CCn1c(O)c(N=NC(=O)CNC(=O)/C=C/c2ccco2)c2ccccc21,0.357
9,COc1ccc2c(c1OC)C(=O)O[C@@H]2[C@H]1c2c(cc3c(c2OC)OCO3)CCN1C,-2.49
10,COc1cccc(OCc2cc(C(=O)N3CCN(C)C(c4ccccc4)C3)no2)c1 (centres unmarked),-6.09
11,COC(=O)c1cc(C(=O)Nc2ccc(Cl)cn2)cc([N+](=O)[O-])c1,-19
12,O=C(Cc1ccc(F)cc1)NCCS(=O)(=O)N1CCN(c2cccc(Cl)c2)CC1,-16.2
13,NC(=O)Nc1ccc(Oc2c(F)c(F)c(F)c(F)c2F)cc1,-11.5
14,CCN1C(=O)N[C@@H](c2ccccc2)[C@H](C(=O)OC)[C@H]1C,-6.4
15,C=CCc1ccccc1OCC(O)CN1C(=O)c2ccccc2C1=O (centres unmarked),-27.2
16,COc1cccc(C(=O)C2CCCN(Cc3ccc(OC)c(Cn4cncn4)c3)C2)c1 (centres unmarked),-58.6
17,CCn1c(=O)c(=O)n(CC)c2cc(S(=O)(=O)Nc3ccc(C)cc3)ccc21,7.02
18,COCC(=O)Nc1cccc(-c2ccc3nncn3n2)c1,9.97
19,Cc1ccc(CN2C(=O)c3ccccc3Sc3ccc(C(=O)NCCCN4CCOCC4)cc32)cc1,-2.12
20,COc1ccc(CN2CCN(C3CCSCC3)CC2CCO)c(C)c1C (centres unmarked),-51.1
21,O=c1cc(CN2CCN(S(=O)(=O)/C=C/c3ccccc3)CC2)c2ccc(O)cc2o1,-76.8
22,Cc1ccccc1C(=O)Oc1ccc2ccc(O)cc2c1,14.5
23,CC1(O)CCN2C(=O)CCc3cccc1c32 (centres unmarked),-9.44
24,O=C(CN1CCN(CC(=O)Nc2cccc(F)c2)CC1)Nc1ccc(-c2ccccc2)cc1,-28.6

row,SMILES,"hERG current change (%, negative = inhibition) at 10uM [%]"
1,Cc1ccc(S(=O)(=O)NCCC(=O)N2CCN(C/C=C/c3ccccc3)CC2)cc1,-49.5
2,CCc1cccc(CC)c1NC(=O)C1CCN(C(=O)c2ccco2)CC1,2.93
3,COc1ccc([N+](=O)[O-])cc1C(=O)C(=O)c1ccccc1,8.56
4,O=C(Nc1cc2c3c(c1)CC(=O)N3CCC2)c1ccccc1F,0.297
5,CSc1cccc(CN2CCCC(C(=O)Nc3cccc(-n4cccn4)c3)C2)c1 (centres unmarked),-28.6
6,COc1cccc(-n2c(O)c(C=NCc3ccccn3)c3ccccc3c2=O)c1,-26.2
7,CCOC(=O)CSc1ncnc2c(C(=O)OCC)c3n(c12)CCC3,-62.6
8,COc1ccccc1C1Nc2cccc3cccc(c23)N1,-50.7
9,COc1ccccc1N1CCN(C(=O)c2cccc3c(=O)c(C)c(-c4ccccc4)oc23)CC1,-31.2
10,Cc1cc(C)c[n+](-c2[nH]c(=O)sc2/C=N/N=C(\N)[S-])c1,22
11,Cc1cc(NC(=O)CCN2CCC(C)CC2)ccc1Br.Cl,-57.6
12,O=C1CC2(CCCCC2)Oc2ccc(F)cc21,-4.03
13,O=C(O)CCCN=C1NC2(CCCC2)Cc2ccccc21,-39.6
14,COc1ccc(NC(=S)N2CCN(c3ccccn3)CC2)cc1,-0.967
15,CCCN1C2CCCC1CC(NC(=O)c1cccc(OC)c1)C2 (centres unmarked),-16.4
16,CN1CCN(c2ccc(Cl)cc2NC(=O)CN2C(=O)NC(C)(c3ccccc3)C2=O)CC1 (centres unmarked),-23.7
17,CC(CCc1ccccc1)NC(=O)CN1CCc2ccccc2C1 (centres unmarked),-22.4
18,Cc1cc(N2CCCc3ccccc32)n2ncnc2n1,6.99
19,O=C(CSc1nc2cc(Cl)ccc2s1)NCc1ccc2c(c1)OCO2,0.137
20,Nc1nnc(Cc2cccc(Br)c2)s1,3.51
21,CC(C)C[C@H](NC(=O)c1nc[nH]c1C(=O)NCc1ccc(CNC(=O)OC(C)(C)C)cc1)C(=O)OC(C)(C)C,2.06
22,COc1ccc(NC(=O)c2cn(CCC#N)nc2-c2ccccc2)cc1,-7.59
23,Cc1cc(-c2nn(-c3ccccc3F)cc2CNCCc2cnccn2)c(C)s1,-52.3
